Reference: PubChem BioAssay (NCATS)
Records with an inconclusive call do not appear. Entries that show only a call come without a potency. A number with no mark means an inactive call. Activity calls are given as the source filed them. The call rests on the fitted dose curve; in most records, active means well fitted curve in the direction sought with a large enough effect; inconclusive means small, poorly fitted or top-dose-only effect, or another doubt; inactive means no such curve, though single readings can be large; an effect the other way counts as inactive or inconclusive.

Key:
[1] = target: Cellular tumor antigen p53 (Homo sapiens) (UniProt P04637); assay: Primary qHTS for small molecule compounds that upregulate eGFP-tagged delta133p53alpha (in N-terminal) cells. (AID 2060322); conditions: NCI-H358 eGFP-delta133p53alpha fluorescence, 24 h; activation: active compounds read high; further: nearly all actives have a fitted effect of over 75% in size; further: potency means the concentration at half of the fitted maximal effect
Method in brief: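 NCI-H358 cells pre-induced 24 h with 10 ng/ml doxycycline to express N-terminal eGFP-delta133p53alpha, then dosed 24 h at 37C without doxycycline; fixed, Hoechst-stained, GFP intensity by laser scanning cytometry, normalized to DMSO (0%) and 57.5 uM 5-azacytidine (100%).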

[2] = target: Aldehyde dehydrogenase, mitochondrial (Homo sapiens) (UniProt P05091); assay: qHTS for Inhibitors of the Aldehyde Dehydrogenase Family (ALDH2) Primary screen (AID 2061308); conditions: ALDH2 enzyme inhibition qHTS, 1536-well; series mostly up to 56 µM; further: nearly all actives have a fitted effect of over 55% in size
[3] = target: Retinaldehyde dehydrogenase 3 (Homo sapiens) (UniProt P47895); assay: qHTS for Inhibitors of the Aldehyde Dehydrogenase Family (ALDH1A3) Primary screen (AID 2061315); conditions: ALDH inhibition qHTS; series mostly up to 56 µM

Chain of Cellular tumor antigen p53 (Homo sapiens) (P04637 whole entry, looked up): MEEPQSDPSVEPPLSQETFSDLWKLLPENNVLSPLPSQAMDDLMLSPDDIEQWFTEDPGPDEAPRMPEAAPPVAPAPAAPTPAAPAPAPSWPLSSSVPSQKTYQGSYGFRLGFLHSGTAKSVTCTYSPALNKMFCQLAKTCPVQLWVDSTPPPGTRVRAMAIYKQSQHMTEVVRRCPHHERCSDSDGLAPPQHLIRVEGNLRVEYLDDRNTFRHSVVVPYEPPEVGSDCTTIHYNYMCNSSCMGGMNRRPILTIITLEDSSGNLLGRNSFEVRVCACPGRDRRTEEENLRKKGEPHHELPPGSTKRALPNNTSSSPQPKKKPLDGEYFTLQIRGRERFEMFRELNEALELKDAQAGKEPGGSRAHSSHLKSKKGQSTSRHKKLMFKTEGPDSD

CC(=O)OC1CC(C(C)(C)O)OC2CCC3(C)OC4=C(C(=O)C=C5C(C)C(OC(C)=O)C6(C)C(C)OC546)C(O)C3C12C (stereo unspecified)
activation [1]: 2.68% | Potency [2]: inactive | Potency [3]: inactive

O=C(O)/C=C/c1ccc2occc2c1O[C@@H]1O[C@H](CO)[C@@H](O)[C@H](O)[C@H]1O
activation [1]: 8.4% | Potency [2]: inactive | Potency [3]: inactive

COc1ccc(C(OC2OC(CO)C(O)C(O)C2O)C(C)O)cc1 (stereo unspecified)
activation [1]: 9.82% | Potency [2]: inactive | Potency [3]: inactive

Nc1c(Br)cc(Br)cc1CNC1CCC(O)CC1 (stereo unspecified)
activation [1]: 29.7% | Potency [2]: inactive | Potency [3]: inactive

C[C@@H]1O[C@@H](OC[C@H]2O[C@@H](Oc3cc(O)cc4c3C(=O)C(O)(Cc3ccc(O)cc3)O4)[C@H](O)[C@@H](O)[C@@H]2O)[C@H](O)[C@H](O)[C@H]1O (stereo partly specified)
activation [1]: -11.5% | Potency [2]: inactive | Potency [3]: inactive

CCc1cc(CN2CC(C(=O)O)C2)sc1-c1noc(-c2ccc(Oc3ccccc3)cc2)n1
activation [1]: -2.39% | Potency [2]: inactive | Potency [3]: inactive

CC(=O)NC(C(=O)OC1CCC(C)(C)C2CC=C3C(=O)OCC3(O)C12C)C(C)C (stereo unspecified)
activation [1]: -16.8% | Potency [2]: inactive | Potency [3]: inactive

CC(=O)OC1CCC2(C)C(CCC3(C)C2CC=C2C4CC(C)(C)CCC4(C)CCC23C)C1(C)C(=O)O (stereo unspecified)
activation [1]: 27.7% | Potency [2]: inactive | Potency [3]: inactive

C=C1C(=O)O[C@@H]2[C@H]1[C@H](O)C[C@]1(C)[C@@H](O)CC=C(C)[C@@H]21
Potency [1]: 15.1 µM (active) | Potency [2]: inactive | Potency [3]: inactive

CCC(C)(C)C1CCc2c(sc(NC(=O)c3ccc(Br)cc3)c2C#N)C1 (stereo unspecified)
activation [1]: -0.333% | Potency [2]: inactive | Potency [3]: inactive

CC(C)=CCC/C(C)=C/Cc1ccc(O)c(C2OC(=O)c3cc(C(=O)O)cc(O)c32)c1O (stereo unspecified)
activation [1]: -1.53% | Potency [2]: inactive | Potency [3]: inactive

N#Cc1ccc(N2N=C3c4ccc(C(=O)O)cc4CC[C@@H]3[C@@H]2C2CCCC2)cc1Cl
activation [1]: -25% | Potency [2]: inactive | Potency [3]: inactive
